An excerpt weighted towards active compounds, which were near 19% of everything screened.
IL1B secr inh – qHTS for Inhibitors of Inflammasome Signaling: IL-1-beta AlphaLISA Primary Screen | AID 743279, 2014 | 360,000 tested, 4.7% active | activity change, % at 57.5 µM | THP-1 LPS/ATP IL-1B secretion, AlphaLISA, 16 h; stronger effect = lower value; in the data active means activity change below about -50%; inconclusive means mostly about -30% to -49%
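Secreted IL-1B measured by AlphaLISA bead assay after 16 h compound exposure of THP-1 cells; compounds (final up to 57.5 uM) added 1 h before LPS (250 ng/mL) and ATP (1.25 mM) stimulation; lower signal means less secretion.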
HT1080-NT tox – qHTS for induction of synthetic lethality in tumor cells producing 2HG: qHTS for the HT-1080-NT fibrosarcoma cell line. HT-1080-NT fibrosarcoma viability, CellTiter-Glo ATP luminescence, 48 h. Potency, µM (highest dose often 46.1 µM), usual class: cytotoxic. 360,000 tested, 1.6% active;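 further: NT is the 2HG producing partner of a matched IDH1 knockdown line; nearly all actives have a fitted effect of over 55% in size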
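HT-1080-NT fibrosarcoma cells (2HG-overproducing), 750 cells/well in RPMI with 5% FBS, dosed after 2 h and incubated 48 h at 37C. CellTiter-Glo luminescence normalized to DMSO and no-cell wells; concentration-response curves fitted and classed.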
DT40 TDP1 CPT – qHTS for Inhibitors of human tyrosyl-DNA phosphodiesterase 1 (TDP1): qHTS in cells in presence of CPT; chicken DT40 Tdp1-/-;hTDP1 cells + 20 nM CPT, ATP luminescence, 48 h; Potency, µM (series often up to 46.2 µM), hits mostly inhibitors; 420,000 tested, 12% active; AID 686979, 2013; further: nearly all actives have a fitted effect of over 55% in size
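Chicken DT40 Tdp1-/- cells complemented with human TDP1, 400 cells/well, exposed to compounds plus 20 nM camptothecin for at least 48 h at 37 C; viability read as ATP content by CellTiter-Glo luminescence.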
TDP1 cell noCPT – qHTS for Inhibitors of human tyrosyl-DNA phosphodiesterase 1 (TDP1): qHTS in cells in absence of CPT | DT40 Tdp1-/- hTDP1 cells, no CPT, ATP luminescence, 48 h | Potency, µM (doses to about 46.2 µM), hits mostly inhibitors | 420,000 tested, 15% active; further: nearly all actives have a fitted effect of over 55% in size
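DT40 Tdp1-/-;hTDP1 cells, no CPT (DMSO vehicle only), 400 cells/well; compounds pin-transferred; ≥48 hr, 37 °C; CellTiter-Glo 30 min RT dark, luminescence read.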
HT1080 IDH1KD tx – qHTS for induction of synthetic lethality in tumor cells producing 2HG: qHTS for the HT-1080-IDH1KD cell line. Potency, µM (doses to about 46.1 µM), usual class: cytotoxic. AID 686971, 2013. 360,000 tested, 2% active. HT-1080 IDH1 knockdown viability, ATP luminescence, 48 h
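Luminescent ATP read-out (CellTiter-Glo, 10 min at room temperature) after 48 h compound exposure at 37 °C gave viability of IDH1-knockdown HT-1080 cells. Activity was normalised to DMSO and cell-free wells, then fitted as concentration-response curves.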
Of the large screens only hits and unclear results are named; the others gave an inactive call. Unless noted, the call rests on the fitted dose curve; in most records, active means well fitted curve in the direction sought with a large enough effect; inconclusive means small, poorly fitted or top-dose-only effect, or another doubt; inactive means no such curve, though single readings can be large; an effect the other way counts as inactive or inconclusive.

COc1ccc(NS(=O)(=O)c2ccc(N3CCOCC3)c(N)c2)cc1	DT40 TDP1 CPT 2.6µM, TDP1 cell noCPT 1.2µM
COc1ccc(-c2cccc(NS(=O)(=O)c3ccc(C)s3)c2)nn1	DT40 TDP1 CPT 15µM, TDP1 cell noCPT 16µM (no result: IL1B secr inh, HT1080-NT tox, HT1080 IDH1KD tx)
CCc1ccc(NC(=O)Cn2nnc(-c3ccccc3N)n2)cc1	DT40 TDP1 CPT inconclusive (no result: IL1B secr inh, HT1080-NT tox, HT1080 IDH1KD tx)
CC(C)OC(=O)c1cc2c(ccn2C)n1CC(=O)N(Cc1ccccc1)c1ccc(F)cc1	HT1080-NT tox inconclusive, DT40 TDP1 CPT 16µM, TDP1 cell noCPT 21µM, HT1080 IDH1KD tx 21µM
COc1ccccc1N=NNc1ccccc1OC	DT40 TDP1 CPT inconclusive, TDP1 cell noCPT inconclusive
CC1CC(C)CN(C(=O)CSc2ncnc3sccc23)C1 (configuration not stated)	none
COC(=O)c1c(N)n(-c2ccc(NC(C)=O)cc2)c2nc3ccccc3nc12	IL1B secr inh -52, DT40 TDP1 CPT 23µM, TDP1 cell noCPT 21µM
COc1ccccc1NC(=O)N(Cc1ccco1)Cc1cc2cccc(C)c2[nH]c1=O	DT40 TDP1 CPT 16µM, TDP1 cell noCPT 29µM
COC(=O)c1ccc(S(=O)(=O)N2CCc3ccccc32)cc1	HT1080-NT tox inconclusive, TDP1 cell noCPT inconclusive, HT1080 IDH1KD tx 9.2µM
C[C@H](CO)N1C[C@H](C)[C@@H](CN(C)C(=O)Nc2ccc(C(F)(F)F)cc2)Oc2c(NS(=O)(=O)c3ccc(F)cc3)cccc2C1=O	DT40 TDP1 CPT inconclusive
COc1ccc(N(C)S(=O)(=O)c2cccc(C(=O)N3CCN(Cc4ccc5c(c4)OCO5)CC3)c2)cc1	IL1B secr inh -68, DT40 TDP1 CPT 23µM, TDP1 cell noCPT 18µM
Cc1cc(=O)oc2cc(NC(=O)Cc3ccccc3)ccc12	none
CC1=C(C(=O)Nc2ccc(C)cc2C)C(c2ccc(Cl)cc2)n2nc(C(=O)OC(C)C)nc2N1 (configuration not stated)	DT40 TDP1 CPT inconclusive, TDP1 cell noCPT 16µM
CSc1ccc(CNC(=O)CCn2ccc3cc(S(=O)(=O)N4CCC(C)CC4)ccc32)cc1	DT40 TDP1 CPT 21µM, TDP1 cell noCPT inconclusive (no result: IL1B secr inh, HT1080-NT tox, HT1080 IDH1KD tx)
COc1ccc(N(C(=O)Cn2nnc(-c3ccc(F)cc3)n2)C(C)C(=O)NC2CCCC2)cc1 (configuration not stated)	DT40 TDP1 CPT inconclusive, TDP1 cell noCPT inconclusive
COc1ccc(Cl)cc1NC(=O)c1ccoc1C	none
Cc1cccc(NC(=O)CNC(=O)c2ccc(S(=O)(=O)NCc3ccco3)cc2)c1C	none
COc1ccc(C(=O)c2c(-c3cccc(C)c3)oc3ccc(N4CCOCC4)cc23)cn1	IL1B secr inh inconclusive, DT40 TDP1 CPT inconclusive, TDP1 cell noCPT 15µM
Cc1ccc2c(=O)cc(C(=O)Nc3c(C(=O)c4ccccc4)oc4ccccc34)oc2c1	none (no result: IL1B secr inh, HT1080-NT tox, HT1080 IDH1KD tx)
CSc1ccccc1NC(=O)c1ccccc1	none
CCc1ccc(-c2cc3c(=O)n(CC(=O)NCCCN4CCC(Cc5ccccc5)CC4)nc(C)n3n2)cc1	DT40 TDP1 CPT inconclusive, TDP1 cell noCPT inconclusive
O=C(CNC(=O)c1ccccc1)N/N=C/c1cn[nH]c1-c1ccccc1	none
CCOc1ccc(-c2cccc(NS(=O)(=O)c3ccccc3C(F)(F)F)c2)nn1	DT40 TDP1 CPT inconclusive, TDP1 cell noCPT 26µM (no result: IL1B secr inh, HT1080-NT tox, HT1080 IDH1KD tx)
CCN(CC)CCC(c1ccc2c(c1)OCO2)c1c(OC)cc(OC)c2ccc(=O)oc12 (configuration not stated)	DT40 TDP1 CPT 13µM, TDP1 cell noCPT 18.4µM
CCCn1ccc2c(OCC(=O)Nc3ccc(OC)c(OC)c3)cccc2c1=O	DT40 TDP1 CPT 13µM, TDP1 cell noCPT 7.31µM (no result: IL1B secr inh, HT1080-NT tox, HT1080 IDH1KD tx)
COc1cccc(C(NC(C)=O)c2nc(-c3ccccc3)cs2)c1 (configuration not stated)	DT40 TDP1 CPT inconclusive, TDP1 cell noCPT inconclusive
COc1cccc(C(=O)O[C@@H]2[C@H](Cc3ccccc3)NS(=O)(=O)[C@H]3C[C@@H]4C=C[C@]23O4)c1	none
O=C(Cc1ccccc1)N1CCN=C1SCc1ccc([N+](=O)[O-])cc1	IL1B secr inh -55, DT40 TDP1 CPT inconclusive, TDP1 cell noCPT inconclusive
CNC(=S)N1CCc2cc(OC)c(OC)cc2C1COc1ccc(F)cc1 (configuration not stated)	IL1B secr inh inconclusive, HT1080 IDH1KD tx inconclusive
Cc1cc(NS(=O)(=O)c2ccc(NC(=O)COc3ccc(Br)cc3C)cc2)no1	none (no result: IL1B secr inh, HT1080-NT tox, HT1080 IDH1KD tx)
CCN(CC)CCC(c1cc(OC)c(OC)c(OC)c1)c1c(OC)cc(OC)c2c(C)cc(=O)oc12 (configuration not stated)	DT40 TDP1 CPT 9.2µM, TDP1 cell noCPT 23.1µM
COc1ccc(N2CCN(c3cncc(C)n3)CC2)cc1	none
Cc1ccc(-c2nc(C3CCN(S(=O)(=O)c4ccc(C(F)(F)F)cc4)CC3)no2)cc1	none
COc1ccc(OC)c(-c2cc(Cl)c3c(c2)CC(CNC(=O)c2coc4c2C(=O)CCC4)O3)c1 (configuration not stated)	none (no result: IL1B secr inh, HT1080-NT tox, HT1080 IDH1KD tx)
COc1cc(CNc2nc3ccccc3s2)cc(OC)c1OC	TDP1 cell noCPT 23µM
Cc1cccc(NC(=O)c2c(O)c3ccccc3n(C)c2=O)c1	DT40 TDP1 CPT inconclusive, TDP1 cell noCPT 15µM
CCOC(=O)/C(C#N)=C/c1cc2ccccc2nc1N1CCCCC1	TDP1 cell noCPT inconclusive
Cc1cccc(C)c1NC(=O)c1ccc2sc([C@@H]3O[C@H](CO)[C@H](O)[C@H](O)[C@H]3O)nc2c1	none
CN(CC(=O)Nc1cccc(F)c1)CC(=O)Nc1cccc(S(=O)(=O)N2CCCCC2)c1	DT40 TDP1 CPT inconclusive, TDP1 cell noCPT 21µM

Screening data: PubChem BioAssay, National Center for Advancing Translational Sciences (NCATS)
